Inconclusive results are not listed. A call without a number means that no potency is given here. Active and inactive are the calls of the source. Calls come from the whole dose curve; as a rule, active = well fitted inhibition curve with a large enough effect; inconclusive = small, poorly fitted or top-dose-only effect; inactive = no such curve, though single readings can be large or run the other way.

The first assay is described as follows: Counterscreen qHTS for small molecule stabilizers of the endoplasmic reticulum resident proteome: GLuc-NoTag assay (AID 1508627).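 Note: SH-SY5Y cells given compound then 100 nM thapsigargin to empty ER calcium.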 Particulars: Gaussia luciferase NoTag secretion counterscreen, luminescence, thapsigargin 100 nM for final 4 h; series mostly up to 76.4 µM. An outline of the steps: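 SH-SY5Y cells stably expressing constitutively secreted GLuc without SERCaMP tag, exposed to compound for 19 hr, then to 100 nM thapsigargin for 4 hr at 37C. Medium luciferase was read by coelenterazine luminescence without lysis.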
(In general: The purpose of a counterscreen is to sort out artefacts and off-target activity.)
On to `Clc1ccc(C(c2ccc(Cl)cc2)n2cc[n+](CC(OCc3ccc(Cl)cc3Cl)c3ccc(Cl)cc3Cl)c2)cc1` (stereo not drawn), for which the Potency entry is “inactive”.

As to `CN1CCN(c2ccc([N+](=O)[O-])c3no[n+]([O-])c23)CC1`, the Potency result is “inactive”.

Regarding `C[C@H]1CCCC=CC2C[C@H](O)C[C@@H]2[C@H](O)C=CC(=O)O1` (stereo partly drawn), the Potency result was “inactive”.

For the compound `CC=C(C)C(=O)O[C@H]1C(C)=C2[C@@H]3OC(=O)[C@@](C)(O)[C@@]3(O)[C@@H](OC(=O)CCC)C[C@](C)(OC(C)=O)[C@@H]2[C@@H]1OC(=O)CCCCCCC`, the Potency entry is “inactive”.

Another assay can be described thus: Confirmatory qHTS for small molecule stabilizers of the endoplasmic reticulum resident proteome: Secreted ER Calcium Modulated Protein (SERCaMP) assay (AID 1508628).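 Note: SH-SY5Y cells given compound 16 h then thapsigargin 100 nM for 4 h; nearly all actives have a fitted effect of over 40% in size.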 To be noted: SERCaMP secreted luciferase ER calcium/proteostasis reporter; series mostly up to 76.3 µM. The gist of the method: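 We seeded SH-SY5Y-GLuc-SERCaMP cells, added compounds (three concentrations in the primary run, eleven up to 76.6 uM in confirmation), incubated 16 h, depleted ER calcium with thapsigargin, and read luciferase 4 h later.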
In general terms: In qHTS, concentration-response curves come from the screen itself.
For the compound `Clc1ccc(C(c2ccc(Cl)cc2)n2cc[n+](CC(OCc3ccc(Cl)cc3Cl)c3ccc(Cl)cc3Cl)c2)cc1` (stereo not drawn), the Potency entry was “inactive”.

Turning to `CN1CCN(c2ccc([N+](=O)[O-])c3no[n+]([O-])c23)CC1`, the Potency result is “inactive”.

With `C[C@H]1CCCC=CC2C[C@H](O)C[C@@H]2[C@H](O)C=CC(=O)O1` (stereo partly drawn), the Potency entry is “inactive”.

Regarding `CC=C(C)C(=O)O[C@H]1C(C)=C2[C@@H]3OC(=O)[C@@](C)(O)[C@@]3(O)[C@@H](OC(=O)CCC)C[C@](C)(OC(C)=O)[C@@H]2[C@@H]1OC(=O)CCCCCCC`, the Potency entry was “inactive”.

The values above are taken from PubChem BioAssay (NCATS).
